Growth data for nine molecules are collected here from the supplement of paper PMC9262897, “Low-cost anti-mycobacterial drug discovery using engineered E. coli” (Nature Communications, 2022).

SMILES strings stand for the structures. Structures can show the parent of a compound that is named as a salt. ± gives the standard deviation of the averaged measurements.

Common to all, as to assay: growth (OD600 after 10 h); higher = more growth (less inhibition)
Experiment [1] relates to E. coli TESEC Alr+ wild-type control. Conditions: compound 0.1 mM; raw OD600 reference: median of DMSO wells 0.241, cell-free background 0.041. How it is done: (§1)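 TESEC Mtb Alr E. coli, or the Alr+ wild-type control, in 384-well plates with Prestwick library compounds at 0.1 mM and 1% DMSO, across arabinose induction levels of 1E3 to 1E7 nM. Growth is read as OD600 after 10 h at 37 °C in triplicate biological replicates.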

The subject of experiment [2] is E. coli TESEC Mtb Asd. Conditions: compound 0.1 mM. How it is done:
(§2)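 TESEC E. coli strains in which the native enzyme is deleted and replaced by arabinose-inducible Mtb Asd, DapB, CysH or TrpD, each grown in its selective medium. Strains were screened against the Prestwick library at 0.1 mM and 1% DMSO in 384-well format at low and high arabinose induction. Growth is read as OD600 after 10 h in triplicate.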

In experiment [3] the test system is E. coli TESEC Mtb DapB. Conditions: compound 0.1 mM. As for the experimental part: as §2
Experiment [4] has as its system E. coli TESEC Mtb Alr. Conditions: compound 0.1 mM. How it is done:
(§3)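 TESEC Mtb Alr E. coli (ΔaraC ΔtolC ΔentC Δalr ΔdadX, arabinose-inducible Mtb Alr) or the Alr+ wild-type control strain, grown in defined M9-fructose medium without D-alanine in 96-well plates with Prestwick library compounds at 0.1 mM and 1% DMSO. Low Alr induction is 0.1 µM arabinose and high induction is 10 mM arabinose.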

Experiment [5] relates to E. coli TESEC Mtb Alr. Conditions: compound 0.1 mM. As for the experimental part: as §1
The source holds these as a separate data set.

Experiment [6] concerns E. coli TESEC Alr+ wild-type control. Conditions: compound 0.1 mM; raw OD600 reference: median of DMSO wells 0.49, cell-free background 0.052. As for the experimental part:
as §3

The mark [7] stands for this setting: arabinose induction (level): High, raw OD600 reference: median of DMSO wells 0.331, cell-free background 0.041.
Setting [8] is: arabinose induction (level): Low, raw OD600 reference: median of DMSO wells 0.417, cell-free background 0.041.
Setting [9] is: arabinose induction (level): High, raw OD600 reference: median of DMSO wells […], cell-free background 0.041.
The mark [10] stands for this setting: arabinose induction (level): Low, raw OD600 reference: median of DMSO wells 0.227, cell-free background 0.041.
Where [11] appears, read: arabinose 100 nM, raw OD600 reference: median of DMSO wells 0.413, cell-free background 0.052.
The mark [12] stands for this setting: arabinose 10000000 nM, raw OD600 reference: median of DMSO wells […], cell-free background 0.052.
Setting [13] is: arabinose 1000 nM, raw OD600 reference: median of DMSO wells 0.294, cell-free background 0.041.
The mark [14] stands for this setting: arabinose 10000 nM, raw OD600 reference: median of DMSO wells 0.264, cell-free background 0.041.
Setting [15] is: arabinose 100000 nM, raw OD600 reference: median of DMSO wells 0.201, cell-free background 0.041.
Setting [16] is: arabinose 1000000 nM, raw OD600 reference: median of DMSO wells 0.193, cell-free background 0.041.
Where [17] appears, read: arabinose 10000000 nM, raw OD600 reference: median of DMSO wells 0.146, cell-free background 0.041.

For `COc1ccc(CCN2CCC(Nc3nc4ccccc4n3Cc3ccc(F)cc3)CC2)cc1` [Astemizole], the growth in experiment [1] stood at 0.041 ± 0.00045; in experiment [2] (setting [7]), 0.0477 ± 0.0029; in experiment [2] (setting [8]), 0.053 ± 0.004; in experiment [3] (setting [9]), 0.04653 ± 0.00032; in experiment [3] (setting [10]), 0.0845 ± 0.059; in experiment [4] (setting [11]), 0.176 ± 0.22. In addition, the growth in experiment [4] (setting [12]) is 0.0525 ± 0.0011.
Regarding `CC(C)(C)NCC(O)c1ccccc1Cl` (stereo unspecified) [Tulobuterol], the growth was 0.22 ± 0.005 in experiment [1]; 0.246 ± 0.067 in experiment [2] (setting [7]); 0.296 ± 0.019 in experiment [2] (setting [8]); 0.181 ± 0.017 in experiment [3] (setting [9]); 0.21 ± 0.016 in experiment [3] (setting [10]); 0.409 ± 0.0083 in experiment [4] (setting [11]). Also, the growth in experiment [4] (setting [12]) amounted to 0.341 ± 0.018.
On to `C[C@]12CCC(=O)C=C1C=C[C@@H]1[C@@H]2CC[C@@]2(C)[C@H]1CC[C@@]2(O)CCC(=O)O` [Canrenoic acid potassium salt], for which the growth in experiment [1] was determined as 0.227 ± 0.01; in experiment [5] (setting [13]) it was 0.275 ± 0.025; in experiment [5] (setting [14]), 0.237 ± 0.019; in experiment [5] (setting [15]), 0.16 ± 0.0057; in experiment [5] (setting [16]), 0.163 ± 0.0033; in experiment [5] (setting [17]), 0.15 ± 0.0017. Also, the growth in experiment [2] (setting [7]) worked out at 0.214 ± 0.052; in experiment [2] (setting [8]), 0.341 ± 0.03; in experiment [4] (setting [11]), 0.407 ± 0.0047; in experiment [4] (setting [12]) it was 0.264 ± 0.011.
As to `NCCCNCCSP(=O)(O)O` [Amifostine], the growth in experiment [1] was determined as 0.25 ± 0.0069; in experiment [5] (setting [13]), 0.297 ± 0.011; in experiment [5] (setting [14]), 0.273 ± 0.0058; in experiment [5] (setting [15]), 0.253 ± 0.011; in experiment [5] (setting [16]), 0.196 ± 0.013; in experiment [5] (setting [17]) it was 0.145 ± 0.0044. Further, the growth in experiment [2] (setting [7]) is 0.372 ± 0.057; in experiment [2] (setting [8]), 0.431 ± 0.061; in experiment [4] (setting [11]), 0.402 ± 0.011; in experiment [4] (setting [12]) it was 0.352 ± 0.011.
On to `CCC(=O)O[C@@](Cc1ccccc1)(c1ccccc1)[C@@H](C)CN(C)C` [Levopropoxyphene napsylate], for which the growth in experiment [1] amounted to 0.178 ± 0.0045; in experiment [2] (setting [7]), 0.169 ± 0.019; in experiment [2] (setting [8]) it was 0.388 ± 0.047; in experiment [6], 0.566 ± 0.042; in experiment [4] (setting [11]), 0.4145 ± 0.0027; in experiment [4] (setting [12]), 0.323 ± 0.013.
On to `CCCN1C[C@H](CSC)C[C@@H]2c3cccc4[nH]cc(c34)C[C@H]21` [Pergolide mesylate], for which the growth in experiment [1] is 0.2 ± 0.0044; in experiment [2] (setting [7]), 0.314 ± 0.05; in experiment [2] (setting [8]), 0.425 ± 0.015; in experiment [6], 0.529 ± 0.017; in experiment [4] (setting [11]) it was 0.426 ± 0.018; in experiment [4] (setting [12]), 0.345 ± 0.019.
For the molecule `CCC1(c2cccc(O)c2)CCCCN(C)C1` (stereo unspecified) [Meptazinol hydrochloride], the growth in experiment [1] came out at 0.2565 ± 0.0013; in experiment [2] (setting [7]) it was 0.176 ± 0.04; in experiment [2] (setting [8]) it was 0.41 ± 0.095; in experiment [3] (setting [9]) it was 0.215 ± 0.026; in experiment [3] (setting [10]), 0.217 ± 0.024; in experiment [6], 0.643 ± 0.03. The growth in experiment [4] (setting [11]) worked out at 0.411 ± 0.014; in experiment [4] (setting [12]) it was 0.323 ± 0.023.
For `COc1ccc(CCN)cc1OC` [Homoveratrylamine], the growth in experiment [1] was 0.2134 ± 0.001; in experiment [5] (setting [13]) it was 0.287 ± 0.0094; in experiment [5] (setting [14]), 0.281 ± 0.011; in experiment [5] (setting [15]) it was 0.182 ± 0.019; in experiment [5] (setting [16]) it was 0.219 ± 0.0076; in experiment [5] (setting [17]) it was 0.131 ± 0.002. Also, the growth in experiment [2] (setting [7]) was determined as 0.225 ± 0.018; in experiment [2] (setting [8]), 0.353 ± 0.087; in experiment [4] (setting [11]) it was 0.409 ± 0.0095; in experiment [4] (setting [12]), 0.316 ± 0.0066.
Consider `C[C@]12CC[C@H](O)C[C@@H]1CC[C@@H]1[C@@H]2CC[C@]2(C)C(=O)CC[C@@H]12` [Epiandrosterone], for which the growth in experiment [1] came to 0.126 ± 0.0063; in experiment [2] (setting [7]) it was 0.0929 ± 0.015; in experiment [2] (setting [8]), 0.168 ± 0.018; in experiment [3] (setting [9]), 0.152 ± 0.021; in experiment [3] (setting [10]), 0.136 ± 0.006; in experiment [4] (setting [11]), 0.353 ± 0.043. The growth in experiment [4] (setting [12]) worked out at 0.109 ± 0.0099.
